GDH-TPI counter-1 = GDH-TPI coupled enzyme inhibition counter-screen; GDH-TPI coupled enzyme counterscreen, NADH absorbance; inhibition, % at 4.8 µM; actives 1.2% (n = 360,000); in the data active = inhibition above about 30%
BH1578 lux ind = induces V. cholerae light production without autoinducers; V. cholerae BH1578 lux reporter, luminescence, 6 h; activation, % at 18.7 µM; actives 0.16% (n = 350,000); in the data active = activation mostly above about 9.7%, no sharp cut-off
3CLpro inhibitor = SARS-CoV 3CLpro protease inhibition; AID 1706; inhibition, % at 6 µM; recombinant SARS-CoV 3CLpro, quenched FRET peptide cleavage; actives 0.14% (n = 290,000); in the data active = inhibition above about 12%
PrPC TRFRET = cell surface PrPC inhibition, primary TR-FRET screen; P04156; TR-FRET read-out; inhibition, % at 13.8 µM; actives 0.43% (n = 370,000); in the data active = inhibition above about 24%
Mtb FBA inh = inhibits M. tuberculosis FBA enzyme. inhibition, % at 1 µM. AID 588726. purified M. tuberculosis FBA, fluorescence read-out. actives 2.3% (n = 360,000)
Target sequence (P9WQA3 whole entry, looked up): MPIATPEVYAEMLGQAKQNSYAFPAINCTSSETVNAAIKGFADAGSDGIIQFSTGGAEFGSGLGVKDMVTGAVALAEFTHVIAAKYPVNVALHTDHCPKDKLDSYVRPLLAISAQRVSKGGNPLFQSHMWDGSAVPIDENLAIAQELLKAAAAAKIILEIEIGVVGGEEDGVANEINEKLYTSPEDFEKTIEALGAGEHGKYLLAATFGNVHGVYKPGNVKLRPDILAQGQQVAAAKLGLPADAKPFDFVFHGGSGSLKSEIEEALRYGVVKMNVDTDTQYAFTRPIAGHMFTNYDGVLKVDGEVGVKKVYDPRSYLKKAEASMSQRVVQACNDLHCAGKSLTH
Mtb FBA confirm = confirmation of M. tuberculosis fructose-bisphosphate aldolase inhibitors. shares compounds with Mtb FBA inh. purified M. tuberculosis FBA, fluorescence read-out. inhibition, % at 1 µM. actives 78% (n = 5,600). AID 651616
GDH-TPI counter-2 = GDH-TPI inhibition counter-screen for FBA inhibitors; GDH-TPI coupled enzyme counterscreen, fluorescence; shares compounds with Mtb FBA inh; inhibition, % at 1 µM; AID 652141; actives 81% (n = 5,600); in the data active = inhibition above about 10%
GDH-TPI DR = inhibits GDH-TPI coupling enzymes in dose response. shares compounds with Mtb FBA inh. GDH-TPI coupled enzyme assay, fluorescence, artifact counterscreen. IC50, µM. actives 79% (n = 170). AID 652145; call rule not given here
Large screens that a line does not name were inactive (follow-up assays come after a bar, where shown). Sampled rows, rich in hits. Any-hit rate of the full collection: about 3.9%. Cut-off read from the data, not from the text of the source, unless noted: active = inhibition above about 27%; inactive = the rest.

CC(=O)Nc1ccc(N2C(=O)CSC2c2cccc([N+](=O)[O-])c2)cc1 (centres undefined)	none
CS(=O)(=O)Nc1ccc(-c2cncc3nccn23)cc1	GDH-TPI counter-1 35, Mtb FBA inh 63 (no result: 3CLpro inhibitor) | Mtb FBA confirm 65 | GDH-TPI counter-2 56
c1ccc(N2CC3COc4ccccc4C3=N2)cc1 (centres undefined)	Mtb FBA inh 58 (no result: 3CLpro inhibitor) | Mtb FBA confirm 73 | GDH-TPI counter-2 71
CC(C)(C)OC(=O)NCc1cc(F)ccc1/C=C/S(=O)(=O)NCc1ccc(F)cc1	none (no result: GDH-TPI counter-1, BH1578 lux ind, 3CLpro inhibitor, Mtb FBA inh)
COc1ccc(-c2cc(-c3ccc(Cl)cc3)c(C#N)c(SCC(=O)O)n2)cc1	Mtb FBA inh 47 | Mtb FBA confirm 53 | GDH-TPI counter-2 37
CCCCC1(C)OC(=O)C(=Cc2c[nH]c3ccccc23)C(=O)O1 (centres undefined)	none
COC(=O)c1oc2ccc(OC)cc2c1N	Mtb FBA inh 29 | Mtb FBA confirm active | GDH-TPI counter-2 166
CC1CCCN(CCCNC(=O)c2nn(C)c3c2CSc2ccccc2-3)C1 (centres undefined)	none
Cc1cccc(C)c1-c1ccc(CN2C(CC(C)C)C(=O)N(Cc3cn(CCO)nn3)CCS2(=O)=O)cc1 (centres undefined)	none (no result: 3CLpro inhibitor)
Nc1nc(SCc2ccc(F)cc2)ns1	none
O=C(NNc1ccc(-c2csnn2)cc1)c1ccccc1C(F)(F)F	none
O=C1c2ccccc2NC(c2cccc(O)c2)N1c1ccccc1 (centres undefined)	Mtb FBA inh 42.4 | Mtb FBA confirm 128.7 | GDH-TPI counter-2 107.3
O=C(Nc1ccccc1[N+](=O)[O-])c1cccnc1Cl	none
CCOc1c2ccc(C(=O)NCCCCc3ccccc3)cc2nn1CC	Mtb FBA inh 48 | Mtb FBA confirm inactive | GDH-TPI counter-2 inactive
N#Cc1c(-c2ccco2)cc(C2CC2)nc1N	Mtb FBA inh 49 | Mtb FBA confirm inactive | GDH-TPI counter-2 inactive | GDH-TPI DR 2.6
CC(=O)c1ccc(S(=O)(=O)N(C)CCCC(=O)NCc2ccc3c(c2)OCO3)cc1	Mtb FBA inh 84 (no result: 3CLpro inhibitor) | Mtb FBA confirm 144 | GDH-TPI counter-2 96
COc1cccc(CN2CCC(C(=O)NC(C)c3cccc4ccccc34)CC2)c1 (centres undefined)	none (no result: 3CLpro inhibitor)
COc1ccc(Cl)cc1C(=O)Nc1cccnc1Cl	none
COC(=O)Cc1c(C)c2ccc(OC3CCCCC3=O)cc2oc1=O (centres undefined)	Mtb FBA inh 103 | Mtb FBA confirm 140 | GDH-TPI counter-2 144
CC1(C)CNC(=O)c2sc(N3CCCCC3)nc2C1	none
O=c1cc(C(F)(F)F)c2sc(N3CCCCC3)nc2[nH]1	Mtb FBA inh 86 | Mtb FBA confirm 162 | GDH-TPI counter-2 125
O=C(O)/C=C\c1cn(-c2ccccc2)nc1-c1cc2ccccc2o1	Mtb FBA inh 76 | Mtb FBA confirm 124 | GDH-TPI counter-2 101
Cc1ccc(/C=N/NC(=O)c2nnn(-c3nonc3N)c2-c2cccs2)cc1	none
O=C(CN1CCOCC1)N/N=C/c1ccccc1	none
Cc1cccc(-c2nc(C#N)c(N3CCCCC3)o2)c1	Mtb FBA inh 38 | Mtb FBA confirm 36 | GDH-TPI counter-2 33
Cc1ccc(C)c(N(CC(=O)N2CCCC2)S(C)(=O)=O)c1	none
Cc1cccn2c(=O)c3cc(C#N)c(=N)n(CC4CCCO4)c3nc12 (centres undefined)	none (no result: GDH-TPI counter-1, BH1578 lux ind, PrPC TRFRET, Mtb FBA inh)
CCCCc1cc(=O)oc2cc(OC(C)C(=O)NCCN3CCOCC3)c(Cl)cc12 (centres undefined)	none
CN(C)c1ccc(/C=C/c2ccc3c4ccccc4ccc3[n+]2-c2ccccc2)cc1	Mtb FBA inh 36 | Mtb FBA confirm 122 | GDH-TPI counter-2 101
COc1ccc2oc(=O)c(C(=O)NCc3cccnc3)cc2c1	Mtb FBA inh 44 (no result: BH1578 lux ind) | Mtb FBA confirm inactive | GDH-TPI counter-2 inactive
Cc1nc2ccc(-c3nc4ccccc4o3)cc2[nH]1	Mtb FBA inh 50 | Mtb FBA confirm 63 | GDH-TPI counter-2 56
CN1c2ccccc2Oc2nnc(N3CCN(Cc4ccccc4)CC3)cc21	Mtb FBA inh 57 | Mtb FBA confirm 87 | GDH-TPI counter-2 82
CCCn1nc2cc(C(=O)NCc3ccccc3OC)ccc2c1OCC	Mtb FBA inh 42 | Mtb FBA confirm inactive | GDH-TPI counter-2 inactive
COC(=O)Cc1c(C)c2ccc(OC3CCCCC3=O)c(C)c2oc1=O (centres undefined)	Mtb FBA inh 108 | Mtb FBA confirm inactive | GDH-TPI counter-2 17
CCS(=O)(=O)Nc1c(C(=O)O)[nH]c2ccccc12	Mtb FBA inh 45.9 | Mtb FBA confirm 76.2 | GDH-TPI counter-2 63.3
COC(=O)[C@]12C[C@H](CC(=O)NCc3ccc(C)o3)C(=O)N(Cc3ccc(Cl)cc3Cl)C1=C[C@H](C(C)C)O[C@@H]2C1CC1	none (no result: GDH-TPI counter-1, BH1578 lux ind, 3CLpro inhibitor, Mtb FBA inh)
CN(C)CCCNc1nc(-c2ccccc2)c2c(c1C#N)CC(C)(C)OC2	Mtb FBA inh 45 | Mtb FBA confirm 107 | GDH-TPI counter-2 85
COc1ccccc1Cn1c(=S)[nH]c2ccc(Br)cc2c1=O	none
Cc1ccc(/C=N/NC(=O)C(C)NC(=O)c2ccccc2)cc1 (centres undefined)	none
COCCNC(=O)C(c1ccc(C)o1)N(Cc1ccc(OC)cc1)C(=O)Cn1nnc2ccccc21 (centres undefined)	none
CN1c2ccccc2Oc2nnc(Cl)cc21	Mtb FBA inh 28 | Mtb FBA confirm 51 | GDH-TPI counter-2 38
CN(Cc1cn(-c2ccccc2)nc1-c1cc2ccccc2o1)C(=O)CCC(=O)O	Mtb FBA inh 45 | Mtb FBA confirm inactive | GDH-TPI counter-2 inactive
O=C1N=C(c2ccccc2)C(c2ccccc2)N1 (centres undefined)	Mtb FBA inh 91 | Mtb FBA confirm inactive | GDH-TPI counter-2 inactive
CCN(C(=O)c1cc2c(=O)n3cccc(C)c3nc2n1CCCOC)C1CCCCC1	Mtb FBA inh 38 | Mtb FBA confirm 103 | GDH-TPI counter-2 85
COCCCn1c(C(=O)NCCC2=CCCCC2)cc2c(=O)n3ccccc3nc21	Mtb FBA inh 47 | Mtb FBA confirm 48 | GDH-TPI counter-2 36
Cc1c(C)c2ccc(OC(C)C(=O)NCCN3CCOCC3)c(C)c2oc1=O (centres undefined)	Mtb FBA inh 47 | Mtb FBA confirm active | GDH-TPI counter-2 active
CNc1cccc(-c2ccc(N3CCN(C)CC3)nc2)n1	Mtb FBA inh 54 (no result: 3CLpro inhibitor) | Mtb FBA confirm inactive | GDH-TPI counter-2 inactive | GDH-TPI DR 3.5
CC1(C)OC(=O)NC1c1ccccc1 (centres undefined)	none (no result: 3CLpro inhibitor)
